# How the values were obtained:
# Experiment in all cases: DAPPL (digital affinity profiling via proximity ligation, sequencing); 10 mM Tris-HCl pH 7.5, 50 mM NaCl, 1 mM DTT, 4% glycerol, room temperature, 30 min; GST-TFs on glutathione beads, 16-mer random dsDNA library, 0.1% formaldehyde crosslink after washing; high values mean tight binding
# FLI1 = molecular target: T1, FLI1 (Homo sapiens, UniProt Q01543 1-452); details: protein: recombinant; tags: N-terminal GST; dsDNA, one strand shown
# T1 sequence: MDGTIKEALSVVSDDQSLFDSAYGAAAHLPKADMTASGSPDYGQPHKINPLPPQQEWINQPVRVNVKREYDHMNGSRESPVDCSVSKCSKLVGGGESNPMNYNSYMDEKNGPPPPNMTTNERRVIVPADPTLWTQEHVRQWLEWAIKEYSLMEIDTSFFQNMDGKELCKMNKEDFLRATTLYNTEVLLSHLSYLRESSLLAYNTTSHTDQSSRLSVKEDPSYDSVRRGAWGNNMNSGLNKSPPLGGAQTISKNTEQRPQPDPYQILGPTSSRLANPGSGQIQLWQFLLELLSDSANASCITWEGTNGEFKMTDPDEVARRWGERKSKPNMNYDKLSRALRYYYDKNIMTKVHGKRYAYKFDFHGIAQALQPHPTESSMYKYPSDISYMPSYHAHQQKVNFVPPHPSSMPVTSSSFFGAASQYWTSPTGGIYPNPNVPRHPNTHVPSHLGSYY
# Summary of the method: (§1)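 In yeast, human transcription factors were expressed with a GST fusion, then pulled down on glutathione beads and given DNA barcodes. Pooled with a tag-only sample, they were exposed to 200 nmole of a 16-mer random double-stranded DNA library (Tris/NaCl/DTT/glycerol buffer, room temperature, 30 min), washed, crosslinked with 0.1% formaldehyde, proximity-ligated using BsaI/T4 ligase for 1 h at 37 °C, PCR-amplified and read on an Illumina NextSeq500. Each hexamer's frequency of reads for a factor, divided by the matching frequency for the tag-only sample, gives the binding signal.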
# ELK1 = molecular target: T2, ELK1 (Homo sapiens, UniProt P19419 1-428); details: protein: recombinant; tags: N-terminal GST; dsDNA, one strand shown
# T2 sequence: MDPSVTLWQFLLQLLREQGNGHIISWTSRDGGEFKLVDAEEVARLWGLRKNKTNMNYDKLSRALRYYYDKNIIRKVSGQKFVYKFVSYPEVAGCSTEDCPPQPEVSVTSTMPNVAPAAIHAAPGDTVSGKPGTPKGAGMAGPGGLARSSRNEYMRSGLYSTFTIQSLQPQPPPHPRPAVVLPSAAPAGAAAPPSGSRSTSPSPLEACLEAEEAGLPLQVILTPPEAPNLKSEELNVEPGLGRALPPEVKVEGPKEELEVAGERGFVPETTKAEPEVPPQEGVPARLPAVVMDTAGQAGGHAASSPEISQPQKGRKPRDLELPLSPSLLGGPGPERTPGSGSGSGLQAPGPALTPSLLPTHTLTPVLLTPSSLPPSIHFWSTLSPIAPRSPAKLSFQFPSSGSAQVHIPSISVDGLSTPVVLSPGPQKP
# Summary of the method: as §1
# GABPA = molecular target: T3, GABPA (Homo sapiens, UniProt Q06546 1-454); details: protein: recombinant; tags: N-terminal GST; dsDNA, one strand shown
# T3 sequence: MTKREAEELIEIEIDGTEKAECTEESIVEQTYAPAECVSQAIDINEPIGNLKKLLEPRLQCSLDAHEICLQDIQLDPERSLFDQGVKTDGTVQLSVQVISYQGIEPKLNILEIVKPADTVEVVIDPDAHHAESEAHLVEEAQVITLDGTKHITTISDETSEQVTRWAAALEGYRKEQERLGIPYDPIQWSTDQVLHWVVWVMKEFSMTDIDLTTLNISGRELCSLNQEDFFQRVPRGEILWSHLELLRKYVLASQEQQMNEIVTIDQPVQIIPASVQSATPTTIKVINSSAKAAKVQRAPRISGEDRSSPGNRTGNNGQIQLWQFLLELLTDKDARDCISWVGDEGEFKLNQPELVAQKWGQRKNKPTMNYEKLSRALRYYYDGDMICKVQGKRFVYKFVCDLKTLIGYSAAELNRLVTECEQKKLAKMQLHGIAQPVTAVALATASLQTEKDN
# Summary of the method: as §1
# ERG = molecular target: T4, ERG (Homo sapiens, UniProt P11308 1-479); details: protein: recombinant; tags: N-terminal GST; dsDNA, one strand shown
# T4 sequence: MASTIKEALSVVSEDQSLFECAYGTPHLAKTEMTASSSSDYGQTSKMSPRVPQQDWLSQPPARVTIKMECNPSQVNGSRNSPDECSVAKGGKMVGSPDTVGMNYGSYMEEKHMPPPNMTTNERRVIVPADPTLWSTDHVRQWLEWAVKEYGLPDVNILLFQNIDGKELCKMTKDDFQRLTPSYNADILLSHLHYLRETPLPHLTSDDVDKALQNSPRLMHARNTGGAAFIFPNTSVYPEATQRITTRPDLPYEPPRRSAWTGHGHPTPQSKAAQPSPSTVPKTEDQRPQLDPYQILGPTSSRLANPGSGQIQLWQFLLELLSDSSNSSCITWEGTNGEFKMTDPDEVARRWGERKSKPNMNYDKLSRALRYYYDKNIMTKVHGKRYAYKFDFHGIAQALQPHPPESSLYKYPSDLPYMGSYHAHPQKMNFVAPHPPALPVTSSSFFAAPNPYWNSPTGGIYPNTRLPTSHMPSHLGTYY
# Summary of the method: as §1
# ELF1 = ELF1 (Homo sapiens, UniProt P32519 1-619); details: protein: recombinant; tags: N-terminal GST; dsDNA, one strand shown
# Chain of ELF1 (P32519 whole entry): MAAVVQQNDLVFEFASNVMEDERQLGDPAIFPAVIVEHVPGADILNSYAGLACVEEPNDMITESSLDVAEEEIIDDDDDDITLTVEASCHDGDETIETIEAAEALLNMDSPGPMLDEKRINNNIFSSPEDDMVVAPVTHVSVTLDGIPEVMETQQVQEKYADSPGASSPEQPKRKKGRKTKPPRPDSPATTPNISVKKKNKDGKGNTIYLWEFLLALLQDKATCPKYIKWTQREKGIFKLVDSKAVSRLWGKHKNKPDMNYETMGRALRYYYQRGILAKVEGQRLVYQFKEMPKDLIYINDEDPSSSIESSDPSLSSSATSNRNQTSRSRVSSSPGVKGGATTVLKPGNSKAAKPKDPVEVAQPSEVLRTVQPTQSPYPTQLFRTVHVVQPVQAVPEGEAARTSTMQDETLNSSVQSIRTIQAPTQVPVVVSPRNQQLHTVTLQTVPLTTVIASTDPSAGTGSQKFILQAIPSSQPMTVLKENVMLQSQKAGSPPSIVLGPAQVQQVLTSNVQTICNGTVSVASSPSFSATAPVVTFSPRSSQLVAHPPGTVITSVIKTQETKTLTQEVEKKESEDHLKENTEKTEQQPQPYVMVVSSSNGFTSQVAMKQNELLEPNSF
# Summary of the method: as §1
# EHF = molecular target: T5, EHF (Homo sapiens, UniProt Q9NZC4 1-300); details: protein: recombinant; tags: N-terminal GST; dsDNA, one strand shown
# T5 sequence: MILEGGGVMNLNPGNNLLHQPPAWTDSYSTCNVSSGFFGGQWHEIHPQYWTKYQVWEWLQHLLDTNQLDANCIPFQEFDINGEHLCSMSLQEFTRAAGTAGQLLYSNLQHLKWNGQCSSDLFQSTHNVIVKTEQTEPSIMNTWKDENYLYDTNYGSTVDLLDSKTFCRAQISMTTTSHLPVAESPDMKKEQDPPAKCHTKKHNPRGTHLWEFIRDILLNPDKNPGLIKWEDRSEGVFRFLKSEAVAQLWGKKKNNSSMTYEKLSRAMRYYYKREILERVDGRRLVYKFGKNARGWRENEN
# Summary of the method: as §1
# SPI1 = SPI1 (Homo sapiens, UniProt P17947 1-270); details: protein: recombinant; tags: N-terminal GST; dsDNA, one strand shown
# Summary of the method: as §1
# SPIB = SPIB (Homo sapiens, UniProt Q01892 1-262); details: protein: recombinant; tags: N-terminal GST; dsDNA, one strand shown
# Chain of SPIB (Q01892 whole entry): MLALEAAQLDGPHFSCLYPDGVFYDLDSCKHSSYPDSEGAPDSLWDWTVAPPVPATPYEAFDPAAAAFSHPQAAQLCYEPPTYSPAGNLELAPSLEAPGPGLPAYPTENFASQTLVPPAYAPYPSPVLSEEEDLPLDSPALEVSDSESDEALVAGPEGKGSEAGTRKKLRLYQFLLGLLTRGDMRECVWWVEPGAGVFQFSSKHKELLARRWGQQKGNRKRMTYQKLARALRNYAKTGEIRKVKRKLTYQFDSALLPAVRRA
# Summary of the method: as §1
# ELK3 = molecular target: T6, ELK3 (Homo sapiens, UniProt P41970 1-407); details: protein: recombinant; tags: N-terminal GST; dsDNA, one strand shown
# T6 sequence: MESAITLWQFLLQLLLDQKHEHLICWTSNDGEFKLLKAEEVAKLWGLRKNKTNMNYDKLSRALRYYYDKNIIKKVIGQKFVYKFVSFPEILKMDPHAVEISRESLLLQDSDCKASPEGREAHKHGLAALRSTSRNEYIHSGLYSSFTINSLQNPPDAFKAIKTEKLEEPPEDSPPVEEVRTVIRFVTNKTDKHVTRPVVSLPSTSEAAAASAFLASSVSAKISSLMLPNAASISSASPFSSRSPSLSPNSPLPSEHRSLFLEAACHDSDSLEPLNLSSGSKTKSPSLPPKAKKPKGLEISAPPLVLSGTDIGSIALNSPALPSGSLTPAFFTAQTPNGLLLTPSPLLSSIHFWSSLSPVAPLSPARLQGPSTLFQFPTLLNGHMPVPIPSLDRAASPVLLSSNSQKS
# Summary of the method: as §1
# FEV = molecular target: T7, FEV (Homo sapiens, UniProt Q99581 1-238); details: protein: recombinant; tags: N-terminal GST; dsDNA, one strand shown
# T7 sequence: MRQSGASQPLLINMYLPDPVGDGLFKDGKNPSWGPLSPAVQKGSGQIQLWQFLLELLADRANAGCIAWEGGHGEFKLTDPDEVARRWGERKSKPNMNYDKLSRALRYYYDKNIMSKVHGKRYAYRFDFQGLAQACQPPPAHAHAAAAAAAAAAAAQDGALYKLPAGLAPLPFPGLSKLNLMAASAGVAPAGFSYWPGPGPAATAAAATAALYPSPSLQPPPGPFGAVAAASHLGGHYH
# Summary of the method: as §1
# ETV5 = ETV5 (Homo sapiens, UniProt P41161 1-510); details: protein: recombinant; tags: N-terminal GST; dsDNA, one strand shown
# Chain of ETV5 (P41161 whole entry): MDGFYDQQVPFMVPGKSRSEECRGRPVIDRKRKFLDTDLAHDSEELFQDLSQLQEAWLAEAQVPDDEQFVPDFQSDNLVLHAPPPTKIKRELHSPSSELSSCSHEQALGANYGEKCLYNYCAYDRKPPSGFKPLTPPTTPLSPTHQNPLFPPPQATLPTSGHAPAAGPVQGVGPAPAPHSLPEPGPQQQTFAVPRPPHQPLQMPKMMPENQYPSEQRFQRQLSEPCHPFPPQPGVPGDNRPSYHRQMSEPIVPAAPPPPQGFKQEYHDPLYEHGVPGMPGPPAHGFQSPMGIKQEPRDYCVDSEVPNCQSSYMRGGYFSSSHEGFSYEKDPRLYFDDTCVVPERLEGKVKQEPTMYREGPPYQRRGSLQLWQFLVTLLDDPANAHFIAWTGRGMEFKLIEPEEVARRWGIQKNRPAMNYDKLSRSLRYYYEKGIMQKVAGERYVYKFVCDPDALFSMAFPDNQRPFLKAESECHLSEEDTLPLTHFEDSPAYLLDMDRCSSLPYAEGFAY
# Summary of the method: as §1
# HSF1 = HSF1 (Homo sapiens, UniProt Q00613 1-529); details: protein: recombinant; tags: N-terminal GST; chain copies: 3; dsDNA, one strand shown
# Chain of HSF1 (Q00613 whole entry): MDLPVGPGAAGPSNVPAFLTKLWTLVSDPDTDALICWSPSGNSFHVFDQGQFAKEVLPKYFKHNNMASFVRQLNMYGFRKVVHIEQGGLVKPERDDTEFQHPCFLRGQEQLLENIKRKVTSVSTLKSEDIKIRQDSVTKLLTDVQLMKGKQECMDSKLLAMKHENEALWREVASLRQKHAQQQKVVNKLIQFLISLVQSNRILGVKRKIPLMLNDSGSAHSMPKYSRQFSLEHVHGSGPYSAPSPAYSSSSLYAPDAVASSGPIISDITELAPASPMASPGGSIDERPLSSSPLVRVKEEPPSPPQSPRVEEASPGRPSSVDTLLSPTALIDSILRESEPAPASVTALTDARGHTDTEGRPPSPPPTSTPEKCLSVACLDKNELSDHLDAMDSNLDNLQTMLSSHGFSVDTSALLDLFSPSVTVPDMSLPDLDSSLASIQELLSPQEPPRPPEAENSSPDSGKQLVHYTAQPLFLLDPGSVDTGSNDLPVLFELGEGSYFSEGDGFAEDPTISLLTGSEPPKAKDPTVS
# Summary of the method: as §1
# SPIC = molecular target: T8, SPIC (Homo sapiens, UniProt Q8N5J4 1-248); details: protein: recombinant; tags: N-terminal GST; dsDNA, one strand shown
# T8 sequence: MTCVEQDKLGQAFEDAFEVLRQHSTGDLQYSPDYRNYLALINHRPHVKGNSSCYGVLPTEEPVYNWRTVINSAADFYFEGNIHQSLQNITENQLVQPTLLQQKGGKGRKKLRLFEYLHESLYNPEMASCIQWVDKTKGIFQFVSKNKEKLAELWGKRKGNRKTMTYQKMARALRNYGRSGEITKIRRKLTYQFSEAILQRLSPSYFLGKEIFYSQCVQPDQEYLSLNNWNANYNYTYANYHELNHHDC
# Summary of the method: as §1
# ELF4 = ELF4 (Homo sapiens, UniProt Q99607 1-663); details: protein: recombinant; tags: N-terminal GST; dsDNA, one strand shown
# Chain of ELF4 (Q99607 whole entry): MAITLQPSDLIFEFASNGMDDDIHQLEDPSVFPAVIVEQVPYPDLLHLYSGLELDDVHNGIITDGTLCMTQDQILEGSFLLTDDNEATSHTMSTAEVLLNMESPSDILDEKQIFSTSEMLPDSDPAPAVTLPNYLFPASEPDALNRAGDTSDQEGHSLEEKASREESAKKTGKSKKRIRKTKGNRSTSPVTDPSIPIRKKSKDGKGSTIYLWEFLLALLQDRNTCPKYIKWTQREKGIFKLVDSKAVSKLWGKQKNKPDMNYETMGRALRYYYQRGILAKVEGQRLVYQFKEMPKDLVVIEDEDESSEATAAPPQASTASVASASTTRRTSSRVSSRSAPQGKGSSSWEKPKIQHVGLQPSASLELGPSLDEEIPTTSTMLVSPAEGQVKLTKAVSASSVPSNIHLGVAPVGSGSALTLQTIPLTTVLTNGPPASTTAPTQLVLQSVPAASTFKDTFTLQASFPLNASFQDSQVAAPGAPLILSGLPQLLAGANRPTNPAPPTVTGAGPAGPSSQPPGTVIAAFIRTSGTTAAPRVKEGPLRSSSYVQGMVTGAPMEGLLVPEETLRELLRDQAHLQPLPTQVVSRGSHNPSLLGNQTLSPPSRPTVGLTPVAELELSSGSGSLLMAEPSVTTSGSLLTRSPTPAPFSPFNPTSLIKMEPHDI
# Summary of the method: as §1
# ELK4 = molecular target: T9, ELK4 (Homo sapiens, UniProt P28324-2 1-405); details: protein: recombinant; tags: N-terminal GST; dsDNA, one strand shown
# T9 sequence: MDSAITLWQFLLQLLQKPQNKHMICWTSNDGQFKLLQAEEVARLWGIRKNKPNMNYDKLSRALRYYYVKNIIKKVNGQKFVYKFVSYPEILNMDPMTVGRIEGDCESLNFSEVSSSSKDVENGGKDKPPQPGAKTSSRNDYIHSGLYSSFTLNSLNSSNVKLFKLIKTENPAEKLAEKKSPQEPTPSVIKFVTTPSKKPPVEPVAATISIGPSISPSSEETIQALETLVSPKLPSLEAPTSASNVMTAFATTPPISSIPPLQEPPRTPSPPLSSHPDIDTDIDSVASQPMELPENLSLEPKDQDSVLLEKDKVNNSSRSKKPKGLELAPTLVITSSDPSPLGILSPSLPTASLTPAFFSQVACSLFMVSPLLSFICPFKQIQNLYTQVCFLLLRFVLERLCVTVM
# Summary of the method: as §1
# ETV2 = molecular target: T10, ETV2 (Homo sapiens, UniProt O00321 1-342); details: protein: recombinant; tags: N-terminal GST; dsDNA, one strand shown
# T10 sequence: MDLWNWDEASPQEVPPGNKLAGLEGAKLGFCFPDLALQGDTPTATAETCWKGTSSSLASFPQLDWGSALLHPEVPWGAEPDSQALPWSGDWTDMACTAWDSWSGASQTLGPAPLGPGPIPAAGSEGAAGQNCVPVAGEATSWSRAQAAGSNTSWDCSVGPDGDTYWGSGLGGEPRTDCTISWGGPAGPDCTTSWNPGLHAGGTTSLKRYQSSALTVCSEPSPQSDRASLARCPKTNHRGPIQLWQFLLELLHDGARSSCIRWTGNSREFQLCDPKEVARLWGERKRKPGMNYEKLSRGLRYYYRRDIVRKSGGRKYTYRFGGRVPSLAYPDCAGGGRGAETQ
# Summary of the method: as §1
# ELF3 = molecular target: T11, ELF3 (Homo sapiens, UniProt P78545 1-371); details: protein: recombinant; tags: N-terminal GST; dsDNA, one strand shown
# T11 sequence: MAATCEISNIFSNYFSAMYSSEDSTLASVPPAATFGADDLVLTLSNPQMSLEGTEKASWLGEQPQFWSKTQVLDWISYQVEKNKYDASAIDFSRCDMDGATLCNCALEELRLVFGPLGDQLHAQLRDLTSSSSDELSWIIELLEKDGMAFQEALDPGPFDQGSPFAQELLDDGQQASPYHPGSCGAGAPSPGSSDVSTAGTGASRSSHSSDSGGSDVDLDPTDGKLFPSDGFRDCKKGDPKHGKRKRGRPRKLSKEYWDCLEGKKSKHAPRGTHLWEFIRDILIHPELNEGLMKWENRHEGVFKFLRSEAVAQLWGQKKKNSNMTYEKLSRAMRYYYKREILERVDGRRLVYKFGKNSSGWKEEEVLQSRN
# Summary of the method: as §1
# CRX = CRX (Homo sapiens, UniProt O43186 1-299); details: protein: recombinant; tags: N-terminal GST; dsDNA, one strand shown
# Chain of CRX (O43186 whole entry): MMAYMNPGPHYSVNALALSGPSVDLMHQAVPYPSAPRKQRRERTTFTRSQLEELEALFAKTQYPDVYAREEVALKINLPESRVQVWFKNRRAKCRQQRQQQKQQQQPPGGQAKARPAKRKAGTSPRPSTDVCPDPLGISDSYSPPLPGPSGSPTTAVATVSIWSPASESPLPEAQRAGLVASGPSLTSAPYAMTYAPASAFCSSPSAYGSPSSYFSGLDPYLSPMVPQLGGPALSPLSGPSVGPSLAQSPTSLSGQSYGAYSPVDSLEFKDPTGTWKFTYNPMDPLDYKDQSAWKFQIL
# Summary of the method: as §1
# ETV1 = ETV1 (Homo sapiens, UniProt P50549 1-477); details: protein: recombinant; tags: N-terminal GST; dsDNA, one strand shown
# Chain of ETV1 (P50549 whole entry): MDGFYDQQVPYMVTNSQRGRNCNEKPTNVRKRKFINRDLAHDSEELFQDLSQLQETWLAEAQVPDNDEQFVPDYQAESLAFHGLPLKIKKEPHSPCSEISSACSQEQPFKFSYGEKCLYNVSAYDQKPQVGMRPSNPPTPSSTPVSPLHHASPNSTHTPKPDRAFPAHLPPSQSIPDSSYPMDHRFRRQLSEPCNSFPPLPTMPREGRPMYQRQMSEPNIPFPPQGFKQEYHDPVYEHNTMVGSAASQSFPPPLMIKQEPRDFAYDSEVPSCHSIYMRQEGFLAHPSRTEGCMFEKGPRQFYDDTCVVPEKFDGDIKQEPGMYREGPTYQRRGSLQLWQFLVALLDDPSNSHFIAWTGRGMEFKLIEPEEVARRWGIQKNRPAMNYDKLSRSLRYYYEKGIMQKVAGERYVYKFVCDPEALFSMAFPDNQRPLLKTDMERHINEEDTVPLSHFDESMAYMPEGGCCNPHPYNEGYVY
# Summary of the method: as §1
sequence,measurement,setting,value
TAACGC,binding signal,FLI1,"1.12 fold enrichment (6-mer frequency, TF over GST control)"
same,binding signal,ELK1,"1.2 fold enrichment (6-mer frequency, TF over GST control)"
same,binding signal,GABPA,"1.21 fold enrichment (6-mer frequency, TF over GST control)"
same,binding signal,ERG,"1.17 fold enrichment (6-mer frequency, TF over GST control)"
same,binding signal,ELF1,"1.27 fold enrichment (6-mer frequency, TF over GST control)"
same,binding signal,EHF,"1.16 fold enrichment (6-mer frequency, TF over GST control)"
same,binding signal,SPI1,"1.17 fold enrichment (6-mer frequency, TF over GST control)"
same,binding signal,SPIB,"1.13 fold enrichment (6-mer frequency, TF over GST control)"
same,binding signal,ELK3,"1.23 fold enrichment (6-mer frequency, TF over GST control)"
same,binding signal,FEV,"1.19 fold enrichment (6-mer frequency, TF over GST control)"
same,binding signal,ETV5,"1.22 fold enrichment (6-mer frequency, TF over GST control)"
same,binding signal,HSF1,"1.28 fold enrichment (6-mer frequency, TF over GST control)"
same,binding signal,SPIC,"1.05 fold enrichment (6-mer frequency, TF over GST control)"
same,binding signal,ELF4,"1.15 fold enrichment (6-mer frequency, TF over GST control)"
same,binding signal,ELK4,"1.17 fold enrichment (6-mer frequency, TF over GST control)"
same,binding signal,ETV2,"1.13 fold enrichment (6-mer frequency, TF over GST control)"
same,binding signal,ELF3,"1.17 fold enrichment (6-mer frequency, TF over GST control)"
same,binding signal,CRX,"1.63 fold enrichment (6-mer frequency, TF over GST control)"
same,binding signal,ETV1,"1.12 fold enrichment (6-mer frequency, TF over GST control)"

# Source: article PMC7862700, “An all-to-all approach to the identification of sequence-specific readers for epigenetic DNA modifications on cytosine”
